# Test results from the supplement of paper PMC9694430.
# Structures can show the parent of a compound that is named as a salt.
# How the values were obtained:
# Test in all cases: thermal shift delta Tm vs DMSO control; higher = stronger stabilization (binding)
# Settings in all cases: 12.5 µM; protein concentration 2 µM
# [1] = system: LOC_OS01G01410-cb001
# Method in brief: (§1)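 Heating from 25°C to 95°C at 0.05°C/s, fluorescence was recorded for 19.5 μl wells of 2 μM E. coli-expressed, purified rice kinase domain in 100 mM potassium phosphate pH 7.5, 150 mM NaCl, 10% glycerol and 5 × SYPRO Orange with compound in DMSO. Boltzmann fits gave melting temperatures for this differential scanning fluorimetry assay. The shift reported is the mean of three replicates against the DMSO-only protein.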
# [2] = system: LOC_OS01G02750-cb003
# Method in brief: as §1
# [3] = system: LOC_OS01G10900-cb004
# Method in brief: as §1
# [4] = system: LOC_OS01G13800-cb001
# Method in brief: as §1
# [5] = system: LOC_OS01G14860-cb001
# Method in brief: as §1
# [6] = system: LOC_OS01G21960-cb002
# Method in brief: as §1
# [7] = system: LOC_OS01G39600-cb002
# Method in brief: as §1
# [8] = system: LOC_OS01G48390-cb002
# Method in brief: as §1
# [9] = system: LOC_OS01G51400-cb002
# Method in brief: as §1
# [10] = system: T1, LOC_OS01G52050-cb004
# T1 sequence (whole entry): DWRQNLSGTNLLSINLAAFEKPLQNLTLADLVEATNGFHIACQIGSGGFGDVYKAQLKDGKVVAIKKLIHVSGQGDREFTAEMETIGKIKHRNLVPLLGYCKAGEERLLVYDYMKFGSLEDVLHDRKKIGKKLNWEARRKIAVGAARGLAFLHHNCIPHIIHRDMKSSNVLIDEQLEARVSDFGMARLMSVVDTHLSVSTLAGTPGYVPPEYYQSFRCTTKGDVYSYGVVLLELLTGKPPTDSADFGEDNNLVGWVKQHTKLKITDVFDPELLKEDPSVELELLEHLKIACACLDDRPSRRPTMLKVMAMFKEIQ
# Method in brief: as §1
# 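Further: purified Escherichia coli-expressed rice kinase domain construct.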
Compound,thermal shift delta Tm [1] [°C],thermal shift delta Tm [2] [°C],thermal shift delta Tm [3] [°C],thermal shift delta Tm [4] [°C],thermal shift delta Tm [5] [°C],thermal shift delta Tm [6] [°C],thermal shift delta Tm [7] [°C],thermal shift delta Tm [8] [°C],thermal shift delta Tm [9] [°C],thermal shift delta Tm [10] [°C]
Cc1ccc(NC(=O)c2ccc(CN3CCN(C)CC3)cc2)cc1Nc1nccc(-c2cccnc2)n1 [Imatinib (STI571)],0.68,0,1.47,-0.47,0.24,-0.24,-0.27,1.69,0.14,0.62
N=C(N)NC(=N)NCCc1ccccc1 [Phenformin HCl],0.54,0.14,0.3,-0.2,0.25,0.77,-0.37,0.38,0.25,0.48
COc1cc(Nc2ncc3c(n2)-c2ccc(Cl)cc2C(c2c(F)cccc2OC)=NC3)ccc1C(=O)O [Alisertib (MLN8237)],0.87,0.27,-0.01,-0.04,0.35,-0.3,3.62,-0.18,-0.33,0.48
N#Cc1c(NC(=O)c2cccc3ccccc23)sc2c1CCCC2 [JNK Inhibitor IX],0.03,1.54,0.06,0.52,-0.15,0.78,-0.09,-0.06,0.19,-0.13
O=S(=O)(c1cccc2c(I)cccc12)N1CCCNCC1,0.23,0.79,0.56,0.43,0.67,0.53,0.27,1.35,0.24,2.58
CC(C)NC[C@@H](C(=O)N1CCN(c2ncnc3c2[C@H](C)C[C@H]3O)CC1)c1ccc(Cl)cc1 [Ipatasertib (GDC-0068)],0.15,0.42,0.03,0.07,0.06,0.43,0.77,-0.11,0.32,0.26
O=c1c(O)c(-c2cc(O)c(O)c(O)c2)oc2cc(O)cc(O)c12 [Myricetin],2.93,26.2,1.94,1.96,5.72,5.56,4.45,2.72,2.08,5.01
CO[C@H]1C[C@@H]2CC[C@@H](C)[C@@](O)(O2)C(=O)C(=O)N2CCCC[C@H]2C(=O)O[C@H]([C@H](C)C[C@@H]2CC[C@@H](OCCO)[C@H](OC)C2)CC(=O)[C@H](C)/C=C(\C)[C@@H](O)[C@@H](OC)C(=O)[C@H](C)C[C@H](C)/C=C/C=C/C=C/1C [Everolimus (RAD001)],1.13,-1.72,0.03,0.16,-0.41,0.16,0.54,0.33,-0.03,0.35
COc1cc(-c2cc(-c3ccc(N4CCNCC4)cc3)cnc2C)cc(OC)c1OC,1.74,0.65,1.13,-0.6,-0.12,0.67,-1.03,0.11,-0.26,0.04
Cc1cnc(Nc2ccc(OCCN3CCCC3)cc2)nc1Nc1cccc(S(=O)(=O)NC(C)(C)C)c1,1.71,0.69,0.57,-0.28,1.28,2.52,5.09,0.66,0.43,2.51
O=C(NOC[C@H](O)CO)c1ccc(F)c(F)c1Nc1ccc(I)cc1F,1.23,0.99,0.49,0.45,0.5,0.89,0.66,0.89,0.22,0.59
C#Cc1cccc(Nc2ncnc3cc(OC)c(OCCCCCCC(=O)NO)cc23)c1,0.66,0.59,0.97,0.44,0.54,0.53,1.06,1.12,0.13,0.41
c1cc(-c2cnn3cc(-c4ccc(OCCN5CCCCC5)cc4)cnc23)ccn1 [Dorsomorphin 2HCl],4.71,10.2,8.66,0.11,2.59,3,7.6,5.88,0.21,6.74
CNS(=O)(=O)Nc1nccc(Cc2c(C)c3ccc(Oc4ncccn4)cc3oc2=O)c1F,0.15,1.63,0.11,0.82,0.18,0.68,-0.07,0.47,0.47,0.66
N#CC1(c2ccc(NC(=O)c3cccnc3NCc3ccncc3)cc2)CCCC1 [Apatinib],1.1,0.48,0.27,0.11,0.52,0.5,0.01,0.55,0.33,0.12
COc1cc2/c(=N/c3ccc(Br)cc3F)nc[nH]c2cc1OCC1CCN(C)CC1 [Vandetanib (ZD6474)],1.05,-0.06,0.86,-0.25,0.15,0.02,0.47,1.67,0.15,1.36

Compound,thermal shift delta Tm [1] [°C],thermal shift delta Tm [2] [°C],thermal shift delta Tm [3] [°C],thermal shift delta Tm [4] [°C],thermal shift delta Tm [5] [°C],thermal shift delta Tm [6] [°C],thermal shift delta Tm [7] [°C],thermal shift delta Tm [8] [°C],thermal shift delta Tm [9] [°C],thermal shift delta Tm [10] [°C]
CC(C)n1nc(-c2ccc3oc(N)nc3c2)c2c(N)ncnc21,0.59,1.42,0.77,-0.13,0.42,0.3,-0.69,1.9,0.43,0.95
CC(C)(C)c1nc(-c2ccc(NC(=O)Nc3cccc(C(F)(F)F)c3)c3ccccc23)c2c(N)nccn12 [kira6],0.7,9.79,0.45,1.09,1.63,2.1,1.51,1.52,0.79,5.68
O=C(O)[C@]1(Cc2cccc(Nc3nccs3)n2)CC[C@@H](Oc2cccc(Cl)c2F)CC1,1.81,1.68,3.48,-1.25,5.16,1,2.55,3.01,-0.7,13.5
Cc1cc(Nc2cc(Cl)nc(Oc3ccc([N+](=O)[O-])cc3)n2)n[nH]1 [Autophinib],2.53,3.49,2.92,-0.1,7.77,1.42,1.82,4.13,0.51,5.57
CNC(=O)c1cc(Oc2ccc(NC(=O)Nc3ccc(Cl)c(C(F)(F)F)c3)cc2)ccn1 [Sorafenib],1.65,3.61,1.53,1.59,4.41,2.7,1.52,2.74,0.71,5.22
C[C@@H](N)c1ccc(C(=O)Nc2ccnc3[nH]ccc23)cc1,0.24,1.16,0.32,0.63,1.44,1.78,0.74,0.45,0.27,1.35
c1cncc(CN2CCC(n3ncc4c(N5CCOCC5)nc(-c5ccc6[nH]ccc6c5)nc43)CC2)c1,0.33,-0.32,0.65,0.33,0.21,0.55,0.03,0.18,0.45,-0.01
CN(C)Cc1cccc(N=C(c2ccccc2)c2c(O)[nH]c3cc(C(=O)N(C)C)ccc23)c1,-0.17,0.75,0.14,0.49,0.13,0.52,1.05,1.46,0.16,0.77
CSc1cccc(Nc2ncc3cc(-c4c(Cl)cccc4Cl)c(=O)n(C)c3n2)c1,0.57,0.56,1.7,0.31,0.06,0.55,-0.21,0.12,0.18,0.18
S=C(NCc1ccc2c(c1)OCO2)N1CCN(c2ncnc3c2oc2ccccc23)CC1 [Amuvatinib (MP-470)],0.66,-0.56,0.77,1.03,0.42,0.46,0.21,0.88,0.31,1.3
Cc1cc(Nc2nc(N[C@@H](C)c3ccc(F)cc3)c(C#N)cc2F)n[nH]1,4.59,1.83,0.46,-0.07,5.09,1.28,4.3,5.61,0.07,0.63
CCNC(=O)Nc1ccc(-c2nc(N3CCOC[C@@H]3C)c3c(n2)C(C)(C)S(=O)(=O)C3)cc1,0.67,1.05,0.47,0.09,0.6,0.34,-0.26,-0.02,0.22,3.06
CS(=O)(=O)N1CCN(Cc2cc3nc(-c4cccc5[nH]ncc45)nc(N4CCOCC4)c3s2)CC1 [Pictilisib (GDC-0941)],1.2,0.47,0.85,0.43,1.21,0.24,0.57,2.14,-0.08,-0.11
Nc1ncccc1-c1nc2ccc(-c3ccccc3)nc2n1-c1ccc(C2(N)CCC2)cc1 [Miransertib (ARQ 092) HCl],0.37,2.32,0.6,-0.45,0.59,0.09,0.14,0.09,0.08,0.78
NC1(Cc2ccc(Cl)cc2)CCN(c2ncnc3[nH]ccc23)CC1,0.45,0.58,-0.03,0.07,1.34,0.89,0.46,3.31,0.45,0.94
CC(C)CC(NC(=O)C(Cc1ccccc1)NC(=O)C(CCC(N)=O)NC(=O)C(Cc1ccc(O)cc1)NC(=O)C(C)NC(=O)CNC(=O)C(CCCCN)NC(=O)C(Cc1c[nH]c2ccccc12)NC(=O)C(NC(=O)C(Cc1c[nH]c2ccccc12)NC(=O)C(CCCCN)NC(=O)CNC(=O)C(CC(N)=O)NC(=O)C(CCC(=O)O)NC(=O)C(Cc1c[nH]c2ccccc12)NC(=O)C(NC(=O)C(Cc1c[nH]c2ccccc12)NC(=O)C(CO)NC(=O)CNC(=O)C1CCCN1C(=O)C(Cc1c[nH]c2ccccc12)NC(=O)C(CCC(N)=O)NC(=O)C(Cc1ccccc1)NC(=O)CNC(=O)C(N)Cc1c[nH]cn1)C(C)O)C(C)O)C(=O)NC(CCCCN)C(=O)NCC(=O)NCC(=O)NCC(=O)NCC(=O)NC(CO)C(=O)NC(CCCNC(=N)N)C(=O)NC(CCCNC(=N)N)C(=O)NC(CCCNC(=N)N)C(=O)NC(CCCNC(=N)N)C(=O)NC(CCCNC(=N)N)C(=O)NC(CCCNC(=N)N)C(=O)NC(CCCNC(=N)N)C(=O)NC(CCCNC(=N)N)C(=O)NC(CCCNC(=N)N)C(=O)O (stereo not given),0.36,-0.66,1.09,1.22,0.08,1.26,2,1.2,-0.25,1.43
